Test results reported in PubChem BioAssay (NCI).
Compounds without any hit were thinned out: in the full panel of roughly 79,000, 15% have a hit. No stated cut-off is given here; in the data, active means growth inhibition above about 70%; inactive means the rest.

Assays:
[1] = NCI Yeast Anticancer Drug Screen. Data for the rad50 strain (AID 155);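 further: 0% = growth of vehicle-only cultures of the same strain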; details: S. cerevisiae rad50 strain growth inhibition; at 50.0 µM; hits give high values
How it was run: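 Compounds were tested on a yeast strain with an engineered DNA damage repair alteration; the reported value is growth inhibition normalised to vehicle treatment.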

[2] = NCI Yeast Anticancer Drug Screen. Data for the mec2-1 strain (AID 157); details: S. cerevisiae mec2-1 strain, at 50.0 µM, hits give high values
How it was run: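 Strain: mec2-1 (DNA repair/cell cycle alteration). Compound exposure, then growth measured; inhibition expressed relative to vehicle.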

[3] = NCI Yeast Anticancer Drug Screen. Data for the sgs1 mgt1 strain (AID 161);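 further: 0% = growth of cultures given vehicle only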; details: S. cerevisiae sgs1 mgt1 strain, at 50.0 µM, hits give high values
How it was run: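 Test agents were incubated with a DNA-repair-mutant yeast strain. Growth was then read and compared against vehicle-treated controls.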

[4] = NCI Yeast Anticancer Drug Screen. Data for the cln2 rad14 strain (AID 165);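 further: 0% = growth equal to vehicle treated cultures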; details: S. cerevisiae cln2 rad14 strain, at 50.0 µM, hits give high values
How it was run: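 Compounds are applied to the cln2 rad14 yeast strain, and growth is then compared with that of vehicle-treated cultures to give inhibition.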

[5] = NCI Yeast Anticancer Drug Screen. Data for the bub3 strain (AID 167); details: S. cerevisiae bub3 mutant strain, at 50.0 µM, hits give high values
How it was run: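 Growth of a checkpoint-deficient yeast mutant is measured after compound exposure. Values represent inhibition relative to vehicle.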

[6] = NCI Yeast Anticancer Drug Screen. Data for the mlh1 rad18 strain (AID 175); details: S. cerevisiae mlh1 rad18 strain growth inhibition; at 50.0 µM; hits give high values
How it was run: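 Read-out is yeast growth inhibition, calculated against vehicle-only controls. The compound was applied to a strain engineered with DNA damage repair alterations.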

Measured: growth inhibition

c1ccc(-n2nnnc2-c2nnnn2-c2ccccc2)cc1
inactive: [1] -7.35% | [2] -5.2% | [3] -1.5% | [4] -18.7% | [5] 20.7% | [6] -11%

ClC1=C(Cl)C2(Cl)C3C(c4ccc(I)cc4C4C3C3(Cl)C(Cl)=C(Cl)C4(Cl)C3(Cl)Cl)C1(Cl)C2(Cl)Cl (stereo unspecified)
inactive: [1] 14.6% | [2] 15.4% | [3] 8.8% | [4] 14.1% | [5] 20.6% | [6] 16.9%

CC(=O)C1CN(C)CCC1=O (stereo unspecified)
inactive: [1] -20% | [2] -4.55% | [3] -19.8% | [4] -11.2% | [5] -13.7% | [6] 16.9%

CC1CCC2(OC1)OC1CC3C4CCC5CC(O)CCC5(C)C4CC(=O)OC3(C)C1C2C (stereo unspecified)
inactive: [1] -10.8% | [2] -23.6% | [3] -14.8% | [4] -7.35% | [5] -25% | [6] 2.2%

CCCCCCCCCCS(C)(=O)=O
inactive: [1] -19.4% | [2] -3.95% | [3] -7.25% | [4] -16.4% | [5] -24.9% | [6] -24.6%

N#CCc1cn(-c2ccccc2)nn1
inactive: [1] -7.85% | [2] 8.3% | [3] -9.5% | [4] 5.45% | [5] 0.45% | [6] -25.2%

CCOC(=O)C(NC(C)=O)(C(=O)OCC)C1CCCCC1=O (stereo unspecified)
inactive: [1] -10.8% | [2] 2.65% | [3] -33.4% | [4] -3.4% | [5] -10.8% | [6] -20.5%

CCN=C1Nc2ccccc2-n2c(nn3nc4ccccc4c23)N1CC
inactive: [1] -13.1% | [2] -26.4% | [3] -42% | [4] -24.3% | [5] -41% | [6] -51.7%

CC(=O)NCC(O)C(O)C(O)C(O)COC(=O)c1ccccc1 (stereo unspecified)
inactive: [1] 6.6% | [2] -1.25% | [3] 19.2% | [4] -6.45% | [5] -2.15% | [6] -5%

COC(=O)c1csnn1
inactive: [1] 1.2% | [2] 10.8% | [3] 12.7% | [4] 8.5% | [5] 4.3% | [6] 10.2%

Nc1c(C(=O)Nc2cccc3c2C(=O)c2ccccc2C3=O)ccc2c1C(=O)c1ccccc1C2=O
inactive: [1] 35.1% | [2] 10.1% | [3] 43.3% | [4] 26.7% | [5] 2.75% | [6] 24%

c1cc2cc3c4c5c(cc6ccc7cc8cc9c%10c8c8c7c6c5c8c5c%10c(c1C9N1CCOCCOCCOCCOCCOCC1)c2c45)C3 (stereo unspecified)
inactive: [1] -15.1% | [2] -2.35% | [3] 3.1% | [4] 17.7% | [5] 3.35% | [6] -9.9%

ClCCCCCCCCCCl
inactive: [1] 28.6% | [2] -17.4% | [3] -12.7% | [4] -9% | [5] -13.2% | [6] 2.15%

C/C(=C1/N=C(c2cc([N+](=O)[O-])ccc2Cl)N(c2ccc(Br)cc2)C1=O)c1cc2ccccc2oc1=O
inactive: [1] 35.3% | [2] 17.7% | [3] 15.7% | [4] 14.1% | [5] 9.35% | [6] 19.8%

COC(=O)C(=O)C(C(C)=O)C(=O)C(=O)Nc1ccc(C)cc1C (stereo unspecified)
inactive: [1] 19.1% | [2] 14.1% | [3] 1.95% | [4] 15.2% | [5] 26.1% | [6] 17.9%

CCCCCN(CCOC(=O)c1ccc([N+](=O)[O-])cc1)CCOC(=O)c1ccc([N+](=O)[O-])cc1
inactive: [1] 7.5% | [2] 4.7% | [3] 7.25% | [4] 7.8% | [5] -2.6% | [6] 7.45%

NNC(N)=Nc1cccc2ccccc12
inactive: [1] -2.9% | [2] -7.5% | [3] 0.35% | [4] 15.7% | [5] 11.4% | [6] -18.6%

C/C=C/C(O)CC (stereo unspecified)
inactive: [1] 13.8% | [2] -38.4% | [3] 3.2% | [4] -0.85% | [5] -10.8% | [6] 0.5%

CCC1=C(C)C(=O)OC1n1ccc(=O)[nH]c1=O (stereo unspecified)
inactive: [1] -11.6% | [2] -2.75% | [3] 2.8% | [4] -37% | [5] -5% | [6] -3.5%

CC(=O)OC1CC(O)C23COC(O)C1(C)C2CC(O)C1(C)C3C(=O)C(O)C2(C)C(c3ccoc3)CC3OC321 (stereo unspecified)
inactive: [1] -9.9% | [2] 2.75% | [3] -11.3% | [4] 0.2% | [5] -2.2% | [6] -37.7%

COc1ccc(NC(=O)Nc2ccc(Cl)cc2C)cc1
inactive: [1] -13.4% | [2] -2.8% | [3] -11.6% | [4] -12.2% | [5] -12.5% | [6] -15.2%
